Assay [1] concerns XIP peptide (Xip251-270) binding. Description: small-molecule binders of XIP peptide, primary screen, biochemical, small-molecule microarray, fluorescence 635/667 nm, 0.1 µg/mL protein (AID 1182). As to conditions: fluorescent protein binding, 635 nm, higher = more signal, called active from +8 up or from −8 down.
The test system of the next assay is XIP peptide (Xip251-270). Description: small-molecule binders of XIP peptide, primary screen, biochemical, small-molecule microarray, fluorescence 635/667 nm, 0.5 µg/mL protein (AID 1183). Particulars: small-molecule microarray binding, fluorescence 635 nm; higher = more signal.
The nature of assay [2]: Plasmodium falciparum growth inhibition, primary screen, strain 3D7, DAPI fluorescence, 100 nL (AID 1184).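 Note: parasites grown inside human red blood cells in medium with human serum.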 As to conditions: P. falciparum 3D7 growth, 3 d, higher = more signal.
For assay [3], the target named is Homeobox protein Hox-A13 (Mus musculus) (UniProt Q62424). Description: inhibitors of HoxA13-DNA binding, primary screen, biochemical, fluorescence polarization, labeled oligonucleotide (AID 1185). As to conditions: 15 min, higher = more signal, called active from +8 up or from −8 down. Background: Fluorescence polarisation rises when a labelled molecule tumbles more slowly, as on binding a larger partner.
Sequence of Homeobox protein Hox-A13 (Mus musculus) (Q62424 whole entry, looked up): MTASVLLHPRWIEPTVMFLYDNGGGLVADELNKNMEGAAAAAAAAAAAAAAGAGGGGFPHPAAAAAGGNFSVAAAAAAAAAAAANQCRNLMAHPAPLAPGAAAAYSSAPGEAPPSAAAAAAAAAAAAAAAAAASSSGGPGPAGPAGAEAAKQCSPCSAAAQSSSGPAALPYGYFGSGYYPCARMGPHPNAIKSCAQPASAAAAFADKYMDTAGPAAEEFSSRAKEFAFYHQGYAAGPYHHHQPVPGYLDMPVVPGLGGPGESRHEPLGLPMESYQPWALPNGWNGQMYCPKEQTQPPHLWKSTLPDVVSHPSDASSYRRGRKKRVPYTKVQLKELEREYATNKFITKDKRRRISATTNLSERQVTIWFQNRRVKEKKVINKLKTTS

The nature of assay [4]: inhibitors of hydroxyurea-induced Chk1 phosphorylation, primary screen, imaging, HeLa, phospho-Chk1 antibody, percent positive cells (AID 1186). As to conditions: hydroxyurea-induced phospho-Chk1 immunofluorescence imaging, higher = more signal.
Assay [5] in a line: inhibitors of hydroxyurea-induced Chk1 phosphorylation, primary screen, imaging, HeLa, phospho-Chk1 nuclear intensity (AID 1187). Particulars: hydroxyurea-induced phospho-Chk1 immunofluorescence imaging, higher = more signal.

Molecules are shown by their SMILES. Activity calls are given as the source filed them. Unless noted, the rule behind the calls is not given here.

`COCCOC(=O)N1C(=O)[C@@]2(c3cc(C#CCNC(N)=O)ccc31)[C@H](c1ccc(OCCO)cc1)N1[C@H](c3ccccc3)[C@H](c3ccccc3)OC(=O)[C@H]1[C@@H]2C(=O)N1CCN(c2ncccn2)CC1`: the composite z-score in assay [1] is -0.299 (inactive); with XIP peptide (Xip251-270) it was 0.245. The z-score in assay [2] was -1.91; in assay [3] it was 0.513 (inactive); in assay [4], -0.117 (inactive); in assay [5] it was -0.434 (inactive).
Consider `COc1cc(C(O)C2C=CC3C(=O)N(C)C(=O)C3N2NC(=O)OC(C)(C)C)cc(OC)c1OC` (configuration not stated), for which the values for the composite z-score (in assay [1]; in the assay with XIP peptide (Xip251-270)) were 1.56 (inactive) and 0.157, respectively. Further, the z-score in assay [2] was -0.361; in assay [3], -1.27 (inactive); in assay [4] it was 0.873 (inactive); in assay [5] it was 0.571 (inactive).
Consider `CC(C)CN1C(=O)[C@@]2(Cc3ccccc31)c1ccccc1C(=O)N(Cc1ccccc1)[C@H]2c1ccc(CO)cc1`, for which the composite z-score in assay [1] was 2.02 (inactive); in the assay with XIP peptide (Xip251-270), -0.526. The z-score in assay [2] was -0.435; in assay [3], -1.07 (inactive); in assay [4] it was -0.0605 (inactive); in assay [5], -0.197 (inactive).
Regarding `O=C1c2ccccc2[C@](Cc2ccccc2I)(C(=O)NC2CC2)[C@H](c2ccc(CO)cc2)N1Cc1ccccc1Cl`, the composite z-score in assay [1] was 1.33 (inactive); in the assay on XIP peptide (Xip251-270), -0.154. For the same compound, the z-score in assay [2] is -1.03; in assay [3] it was -4.21 (inactive); in assay [4], 0.129 (inactive); in assay [5], -0.341 (inactive).
`COc1ccc([Si](C)(C)[C@@H]2[C@@H](CCO)O[C@]3(C(=O)N(Cc4ccc(N5C(=O)c6ccccc6Oc6ccccc65)cc4)c4ccccc43)[C@H]2C)cc1`: the composite z-score in assay [1] was 0.89 (inactive); with XIP peptide (Xip251-270), 0.294. In addition, the z-score in assay [2] was -2.77; in assay [3] it was -1.06 (inactive); in assay [4], -0.42 (inactive); in assay [5] it was -0.394 (inactive).
For the compound `CC(C)NC(=O)[C@@H]1c2ccccc2C(=O)N(Cc2cc(C(F)(F)F)cc(C(F)(F)F)c2)[C@H]1c1ccc(CO)cc1`, the composite z-score in assay [1] is 1.14 (inactive); in the assay on XIP peptide (Xip251-270) it was 0.55. For the same compound, the z-score is -0.337 in assay [2], -3.9 (inactive) in assay [3], 0.349 (inactive) in assay [4] and 0.622 (inactive) in assay [5].
As for `C/C=C/[C@@H](CCn1cc([C@H](O)c2ccccc2)nn1)[Si](C)(C)c1ccc(OC)cc1`, the composite z-score in assay [1] was 0.895 (inactive); in the assay on XIP peptide (Xip251-270), 0.778. In addition, the z-score in assay [2] is -0.689; in assay [3], -6.33 (inactive); in assay [4], 0.546 (inactive); in assay [5] it was -0.159 (inactive).
Take `CN(C)C(=O)[C@]1(Cc2ccccc2N=[N+]=[N-])N=C(c2ccc(OCCCO)cc2)O[C@@H]1c1ccccc1CN=[N+]=[N-]`: the composite z-score in assay [1] is 0.304 (inactive); with XIP peptide (Xip251-270) it was 0.312. The z-score is -2.48 in assay [2], -4.68 (inactive) in assay [3], -0.191 (inactive) in assay [4] and 0.269 (inactive) in assay [5].
Regarding `C=C(COC)C(=O)CC[C@H](OC(=O)c1ccccc1-c1ccccc1C(=O)O)c1ccc(CO)o1`, the results for the composite z-score (in assay [1]; in the assay on XIP peptide (Xip251-270)) were 1.28 (inactive) and 0.393, respectively. The z-score in assay [2] is 0.399; in assay [3], -6.22 (inactive); in assay [4], 0.44 (inactive); in assay [5] it was -0.37 (inactive).
On to `CC(C)CNC(=O)[C@@]1(c2ccc([N+](=O)[O-])cc2)CC(=O)N(C(C)C)[C@@H]1c1ccc(CO)cc1`, for which the composite z-score in assay [1] is -0.299 (inactive); with XIP peptide (Xip251-270) it was 0.131. For the same compound, the z-score in assay [2] was -0.253; in assay [3], -1.21 (inactive); in assay [4], -0.19 (inactive); in assay [5], -0.0822 (inactive).
In the case of `CCCCC(CC)C(O)C1C=CC2C(=O)NC(=O)C2N1Nc1ccccn1` (configuration not stated), the composite z-score was 0.327 (inactive) in assay [1] and 0.781 in the assay on XIP peptide (Xip251-270). Further, the z-score was 0.133 in assay [2], -3.87 (inactive) in assay [3], 0.0438 (inactive) in assay [4] and -0.119 (inactive) in assay [5].
On to `COC(=O)[C@@]1(Cc2ccc(F)cc2)[C@H]2c3cc(C(=O)N(C)C)n(Cc4ccc(C)c(F)c4F)c3C[C@H]2CN1C(=O)c1ccccc1`, for which the figures for the composite z-score (in assay [1]; in the assay with XIP peptide (Xip251-270)) were 0.365 (inactive) and -0.0688, respectively. Further, the z-score in assay [2] is -1.13; in assay [3], -4.74 (inactive); in assay [4] it was -0.014 (inactive); in assay [5] it was -0.193 (inactive).
On to `O=C1OCCC=C[C@H]2OC34C=CCN(Cn5nnc6ccccc65)C(=O)[C@H]3N(CCCCCO)C(=O)[C@@H]4C12` (some centres not stated), for which the composite z-score is 0.282 (inactive) in assay [1] and -0.75 with XIP peptide (Xip251-270). In addition, the z-score in assay [2] was 0.561; in assay [3] it was -4.63 (inactive); in assay [4], 1.09 (inactive); in assay [5], 1.08 (inactive).
For the compound `COC(=O)[C@H]1N=C(c2ccc(OCCCO)cc2)O[C@H]1c1ccccc1CN=[N+]=[N-]`, the composite z-score was 0.262 (inactive) in assay [1] and 0.62 in the assay with XIP peptide (Xip251-270). The z-score is -1.79 in assay [2], -1.53 (inactive) in assay [3], 0.0721 (inactive) in assay [4] and 0.328 (inactive) in assay [5].
For `COCCCNC(=O)[C@@]1(Cc2ccccc2CN=[N+]=[N-])N=C(c2ccc(OCCCO)cc2)O[C@H]1c1ccccc1N=[N+]=[N-]`, the composite z-score was 0.167 (inactive) in assay [1] and 0.668 in the assay with XIP peptide (Xip251-270). For the same compound, the z-score is -2.22 in assay [2], -2.62 (inactive) in assay [3], -0.498 (inactive) in assay [4] and -0.475 (inactive) in assay [5].
As for `CCCNC(=O)[C@@H]1c2ccccc2C(=O)N(CC23CC4CC(CC(C4)C2)C3)[C@H]1c1ccc(CO)cc1`, the results for the composite z-score (in assay [1]; in the assay with XIP peptide (Xip251-270)) were 1.67 (inactive) and 0.773, respectively. The z-score was -2.3 in assay [2], -4.87 (inactive) in assay [3], 0.118 (inactive) in assay [4] and 0.0519 (inactive) in assay [5].
On to `COc1ccc([Si](C)(C)[C@@H]2[C@@H](CCO)O[C@]3(C(=O)N(Cc4ccccc4)c4ccc(N5CCCCC5=O)cc43)[C@H]2C)cc1`, for which the composite z-score in assay [1] is 2.38 (inactive); in the assay on XIP peptide (Xip251-270), 0.565. Also, the z-score in assay [2] is -2.89; in assay [3] it was -4.29 (inactive); in assay [4], -1.71 (inactive); in assay [5] it was -1.73 (inactive).
